# Sampled rows, rich in hits. Any-hit rate of the full collection: about 2.3%.
# HIF-2a block = inhibitors of HIF-2a. inhibition, % at 18.8 µM. 786-0 RCC cells HIF-2a reporter, luciferase luminescence, overnight. 360,000 compounds, 0.72% hits;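 active = inhibition of the luminescence signal of 40% or more relative to plate controls, in a single-dose primary screen at 18.75 µM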
# KKLEB tox = reduces viability of KKLEB cystic fibrosis airway cells | KKLEB CF airway cells viability, ATPlite luminescence, overnight; active compounds read low; cells stimulated with P. aeruginosa culture filtrate | activity change (cytotoxicity), % at 5 µM | 360,000 compounds, 0.36% hits;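 active = corrected activity change at or below -50% at 5 µM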
# LGR2 antag = inhibitors of bursicon-induced Drosophila LGR2 receptor cAMP signaling; inhibition, % at 9.99 µM; AID 720647; 380,000 compounds, 0.35% hits; HEK293 LGR2, CRE-luciferase, bursicon-stimulated, 4 h;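 active = drop in luminescence signal, shown as inhibition above about 50% in the replicate tests, limit read from the data, passing the limit was not always enough; inconclusive = probably only some replicates passing the limit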;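 note: agonist challenge used bursicon conditioned medium at about half maximal strength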
# TWEAK-Fn14 inh = inhibitors of TWEAK-Fn14 interaction signaling; inhibition, % at 10 µM; 360,000 compounds, 2% hits; TWEAK-stimulated Fn14 reporter cells, luciferase luminescence, 8 h; AID 1159606; in the data active = inhibition above about 50%
# hiPSC survival = hiPSC single-cell survival enhancement; ATPlite luminescence; 100% = ROCK inhibitor wells, 0% = DMSO; survival enhancement, % at 20 µM; 360,000 compounds, 0.044% hits; in the data active = survival enhancement above about 18%;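 note: cells exposed to compounds for 16 hours before the ATP read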
# CF NFkB inh = blocks PAF-induced NF-kB reporter in cystic fibrosis cells | KKLEB NF-kB-GFP reporter, GFP fluorescence overnight | inhibition, % at 5 µM | 360,000 compounds, 0.86% hits | AID 588850;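 active = at least 50% inhibition at 5 µM, scaled per plate between neutral and stimulator controls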;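 note: PAF is a Pseudomonas aeruginosa culture filtrate used as stimulus; plate controls were PAF-stimulated DMSO wells for no effect and unstimulated DMSO wells for full effect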
# Mdm2-MdmX confirm = Mdm2/MdmX (human) interaction inhibition, confirmed; shares compounds with HIF-2a block; SaOS-2 split-luciferase Mdm2/MdmX complementation, luminescence; inhibition, % at 8 µM; 740 compounds, 99% hits; AID 504601;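 active = mean inhibition of the luminescence signal across two replicates at or above 26 percent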
# Target sequence (O15151 whole entry, looked up): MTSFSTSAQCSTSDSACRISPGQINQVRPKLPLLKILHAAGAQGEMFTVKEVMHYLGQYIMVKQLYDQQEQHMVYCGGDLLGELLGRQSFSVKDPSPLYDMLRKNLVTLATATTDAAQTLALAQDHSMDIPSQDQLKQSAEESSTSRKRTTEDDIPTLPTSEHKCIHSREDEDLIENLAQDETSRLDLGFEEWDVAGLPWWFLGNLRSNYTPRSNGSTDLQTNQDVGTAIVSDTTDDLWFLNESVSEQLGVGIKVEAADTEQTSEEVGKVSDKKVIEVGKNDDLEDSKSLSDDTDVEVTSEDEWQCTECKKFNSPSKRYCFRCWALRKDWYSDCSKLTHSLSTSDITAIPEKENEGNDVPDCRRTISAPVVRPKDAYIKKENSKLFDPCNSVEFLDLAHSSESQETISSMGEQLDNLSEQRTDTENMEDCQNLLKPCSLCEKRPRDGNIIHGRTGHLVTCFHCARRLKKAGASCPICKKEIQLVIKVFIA
# Target sequence (Q00987 whole entry, looked up): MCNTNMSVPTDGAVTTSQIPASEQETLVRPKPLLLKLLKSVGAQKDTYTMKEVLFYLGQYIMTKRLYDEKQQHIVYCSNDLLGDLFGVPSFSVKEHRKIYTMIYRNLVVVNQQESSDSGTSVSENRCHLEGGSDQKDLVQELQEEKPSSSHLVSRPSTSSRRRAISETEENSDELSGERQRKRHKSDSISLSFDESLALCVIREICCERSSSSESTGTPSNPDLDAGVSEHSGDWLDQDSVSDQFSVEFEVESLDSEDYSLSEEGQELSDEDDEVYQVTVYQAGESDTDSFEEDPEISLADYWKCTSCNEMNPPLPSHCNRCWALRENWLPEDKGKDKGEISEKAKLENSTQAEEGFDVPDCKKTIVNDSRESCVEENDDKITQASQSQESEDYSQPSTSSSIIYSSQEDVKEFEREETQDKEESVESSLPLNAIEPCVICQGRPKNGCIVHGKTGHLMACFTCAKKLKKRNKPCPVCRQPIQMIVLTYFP
# HIF-2a inh conf = HIF-2a inhibition, single concentration confirmation | shares compounds with HIF-2a block | 786-0 RCC cells, HIF-2a luciferase reporter luminescence, overnight | inhibition, % at 18.8 µM | 1,800 compounds, 56% hits | AID 651580;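 active = mean inhibition across four replicates of at least 40 percent at the single tested concentration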
# HIF-1a cs = inhibits HIF-1a reporter, a counter-screen for HIF-2a inhibitors; shares compounds with HIF-2a block; MiaPaCa-2 HIF-1a luciferase reporter, desferoxamine, overnight; inhibition, % at 18.8 µM; 1,800 compounds, 72% hits; AID 651589;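 active = mean inhibition of the reporter signal across four replicates at the single tested dose of 50% or more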
# Starred values were filed as active, the others as inactive; ? = inconclusive; . = not tested or not shown.
SMILES,HIF-2a block,KKLEB tox,LGR2 antag,TWEAK-Fn14 inh,hiPSC survival,CF NFkB inh,Mdm2-MdmX confirm,HIF-2a inh conf,HIF-1a cs
COc1cc(OC)c(OC)cc1/C=C/c1cc(C(F)(F)F)[nH]c(=O)n1,30.1,17.2,22.7,11.3,0.0,2.3,.,.,.
COC(=O)[C@@]1(Cc2ccccc2)[C@H]2C(=O)N(Cc3ccccc3)C(=O)[C@H]2[C@H]2CN=C(SCc3ccc(Cl)cc3)N21,16.8,-9.4,-8.4,3.0,0.4,8.7,103.0*,.,.
CC(=O)/C=C\c1cn(-c2ncc(C(F)(F)F)cc2Cl)c2ccccc12,60.9*,-4.6,.,30.9,-0.7,-0.3,.,11.0,30.3
CCSC1(SCC)N=C(N)C2(C#N)C(c3ccc(F)cc3)C12C#N (stereo not drawn),48.8*,-0.4,.,12.7,-0.6,42.3,.,58.9*,92.6*
CC1CCc2nc(NC(=O)c3ccco3)sc2C1 (stereo not drawn),43.1*,-31.2,.,95.8*,-4.9,-17.9,.,71.5*,88.3*
COc1ccc(NC(=O)c2ccc(Cl)c(S(=O)(=O)N3CC(C)OC(C)C3)c2)cn1 (stereo not drawn),12.6,12.2,0.8,26.5,0.0,22.4,.,.,.
CCOc1c(Br)cc(CNc2ccc3c(c2)OCCO3)cc1OC,43.4*,-14.5,.,84.7*,-0.5,33.0,.,39.9,77.0*
Cc1ccc(Cl)cc1NC(=O)c1cc2ccccc2cc1O,-142.8,-54.8*,4.6,46.6,0.9,50.9*,100.7*,.,.
COC(=O)c1ccc2nc(-c3ccco3)c(Cc3cccc(Cl)c3)n2c1,-13.0,.,1.2,23.4,0.2,.,.,.,.
Cc1cccc(CSC(Nc2ccc(F)cc2)=C(C#N)C#N)c1,-2.2,-43.6,?,64.4*,-0.4,42.4,94.2*,.,.
NCCCn1cnc2ccccc21,47.5*,1.8,-8.8,10.9,1.2,8.0,.,1.1,24.9
CCCNC(=O)C[C@H]1CC[C@@H]2[C@@H](COc3ccc(NC(=O)NCC)cc3C(=O)N2C)O1,.,.,-7.3,.,.,.,.,.,.
O=C(N[C@@H]1CC[C@@H](CCNC(=O)C2CCCCC2)O[C@H]1CO)c1ccccn1,.,.,5.4,.,.,.,.,.,.
Oc1ccc(C[C@H]2CN([C@@H](Cc3ccccc3)CN3CCC[C@@H]3CN3C(=S)NC[C@@H]3Cc3ccccc3)C(=S)N2CC2CCCCC2)cc1,0.1,-10.2,9.4,8.5,-1.7,23.8,.,.,.
CC(=O)Nc1ccc(C(=O)N/N=C/c2ccccc2OCc2ccccc2)cc1,-47.1,-18.4,-22.6,4.5,5.6,-19.1,.,.,.
Cc1noc(C)c1S(=O)(=O)N(C)C[C@@H]1Oc2ccc(NC(=O)Nc3ccccc3)cc2CC(=O)N([C@H](C)CO)C[C@H]1C,.,.,6.2,.,.,.,.,.,.
CCN(CC)CCOc1ccc2c(c1)C(=NO)c1cc(OCCN(CC)CC)ccc1-2,54.4*,-25.5,7.2,-66.8,-1.8,15.0,.,33.1,106.9*
CC1CCC(C(C)C)C(OC(=O)Cn2c(-c3ccc(F)cc3)[n+](C)c3ccccc32)C1 (stereo not drawn),-5.8,-53.9*,?,44.6,-2.1,49.5,99.5*,.,.
COC(=O)COc1ccc(S(=O)(=O)N2CCN(c3ccccc3)CC2)cc1,47.9*,10.0,16.7,-10.5,3.4,-4.8,.,4.2,-12.6
COc1ccc2c3c(n(C)c2c1)[C@H](CO)N(C(=O)C1CCCC1)CC31CN(C)C1,.,.,6.6,.,.,.,.,.,.
COC(=O)COc1ccc(S(=O)(=O)N2CCN(c3ccccc3F)CC2)cc1,66.4*,5.2,.,-3.7,2.2,-1.6,.,12.1,-0.8
O=C(N/N=C/c1ccc([N+](=O)[O-])s1)c1ccccc1Br,69.6*,1.0,-0.6,21.4,-2.0,-14.8,.,75.5*,91.4*
O=C(Cc1c(Cl)cccc1Cl)Nc1cccc(S(=O)(=O)N2CCOCC2)c1,14.8,-4.7,4.1,-30.0,-0.3,-1.6,.,.,.
COc1cc(/C=C2/CC/C(=C/c3ccc(O)c(OC)c3)C2=O)ccc1O,-19.0,-23.2,-0.7,28.7,0.4,44.3,.,.,.
O=C(C[C@@H]1CC[C@H](NC(=O)C2CCC2)[C@@H](CO)O1)NCCCN1CCOCC1,.,.,20.9,.,.,.,.,.,.
SMILES,HIF-2a block,KKLEB tox,LGR2 antag,TWEAK-Fn14 inh,hiPSC survival,CF NFkB inh,Mdm2-MdmX confirm,HIF-2a inh conf,HIF-1a cs
Cc1cccc(/C(N)=N/OC(=O)c2ccc(Br)o2)c1,-216.1,-1.2,-29.3,-40.7,-0.5,-8.2,.,.,.
O=C(N/N=C/c1ccc([N+](=O)[O-])s1)c1ccccc1,51.1*,39.7,15.8,-11.7,-1.5,-34.6,.,49.0*,67.5*
CC(=O)N1CCN(c2cc3c(cc2F)c(=O)c(C(=O)O)cn3C2CC2)CC1,8.9,-16.8,-8.2,-6.1,1.0,2.6,.,.,.
CC(C)NC(=O)c1c(O)c2ccccc2[nH]c1=O,-100.7,4.1,-30.4,-9.1,4.1,-0.5,92.0*,.,.
CCSc1ccc(-c2cc(NC=O)c3ncc(-c4cccc(C(=O)NCCN(C)C)c4)n3c2)cc1,92.1*,-2.2,-16.8,-180.8,-2.5,-29.6,.,-9.3,101.3*
FC(F)(F)c1cnc(NNC(=S)Nc2ccc(Cl)cc2)c(Cl)c1,47.9*,-23.1,49.1,61.0*,-1.4,43.8,.,52.4*,37.7
Nc1cc2c3c(cccc3c1)C(=O)N(CCN1CCCC1)C2=O,54.2*,-1.9,-19.1,-17.7,-0.2,-113.3,.,18.5,102.3*
Cc1ccc(/C=N/Nc2cccc(C(=O)O)c2)s1,62.3*,10.0,57.7*,-17.8,-1.1,-18.3,.,58.8*,-72.9
COc1cc2c(cc1OC)C(=O)C(c1ccc3c(c1)OCO3)CC2 (stereo not drawn),-26.7,2.8,-16.9,-0.8,0.1,-33.3,.,.,.
COC(=O)[C@@]1(C)[C@H]2C(=O)N(Cc3ccccc3)C(=O)[C@H]2[C@H]2CN=C(SCc3ccc(Cl)cc3)N21,10.7,0.8,-2.2,6.1,-1.1,13.6,102.7*,.,.
C[C@@H]1CCCCO[C@@H](CN(C)Cc2ccccc2)[C@@H](C)CN([C@H](C)CO)C(=O)c2cc(NS(=O)(=O)c3cn(C)cn3)ccc2O1,.,.,-6.0,.,.,.,.,.,.
C=CS(=O)(=O)N(Cc1ccccc1Br)[C@H](CO)Cc1ccccc1,44.1*,-38.7,24.4,50.7*,-1.0,44.7,.,35.1,70.1*
CCOC(=O)c1cnc(Nc2nc3ccccc3o2)nc1C,74.2*,-24.3,82.2*,93.5*,-6.2,-13.0,.,81.2*,71.1*
CCCNC(=O)N1[C@H](C#N)[C@H](c2ccc(C#Cc3ccc(F)cc3)cc2)[C@@H]1CO,.,.,7.7,.,.,.,.,.,.
